In PubChem BioAssay (Tox21) one finds Potency data, which are given here for 27 compounds.

Results filed as inconclusive are left out. Calls of active or inactive are those of the source. Unless noted, calls come from the whole dose curve; as a rule, active = well fitted curve in the direction sought with a large enough effect in the repeat runs; inconclusive = weak or mixed curves; inactive = no such curve, though single readings can be large; an effect the other way counts as inactive or inconclusive.

Assay [1] can be described thus: qHTS assay to identify small molecule agonists of the peroxisome proliferator-activated receptor delta (PPARd) signaling pathway - cell viability counter screen (AID 743211). Note: nearly all actives have a fitted effect of over 55% in size. Note: potency is the fitted concentration of half-maximal effect. The essentials:
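Tox21 library compounds, delivered in DMSO, were incubated 17 h with PPARd-bla HEK293H cells; cytotoxicity was taken from CellTiter-Glo luminescence read 30 min after reagent addition.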

Assay [2] in a line: qHTS assay to identify small molecule antagonists of the peroxisome proliferator-activated receptor delta (PPARd) signaling pathway - cell viability counter screen (AID 743213). Note: nearly all actives have a fitted effect of over 50% in size. Note: potency is the fitted concentration of half-maximal effect. An outline of the steps: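 Cytotoxicity counter screen: CellTiter-Glo luminescence read 30 min after addition, in the same wells as the reporter assay. There, PPARd UAS-bla HEK293H cells (3000/well) were treated 17 h at 37 C with compound and 300 nM L165041.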
(Quantitative high-throughput screening tests each substance at several concentrations.)

Assay [3] addresses Peroxisome proliferator-activated receptor delta (Homo sapiens) (UniProt Q03181). Nature of the assay: qHTS assay to identify small molecule antagonists of the peroxisome proliferator-activated receptor delta (PPARd) signaling pathway (AID 743215; active = well fitted inhibition curve with a large enough effect in the signal ratio in the repeat runs, not every such curve was filed as active; the % refers to the signal ratio;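 note: cells stimulated with agonist L165041 at 300 nM final during compound exposure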; note: potency is the fitted concentration of half-maximal effect). An outline of the steps: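 Agonist L165041 (300 nM final) added with compound to PPARd-bla HEK293H UAS-bla reporter cells; 17 h incubation at 37 C. Read-out: LiveBLAzer FRET substrate, 2 h at room temperature, fluorescence intensity.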

The nature of assay [4]: qHTS assay to identify small molecule agonists of the farnesoid-X-receptor (FXR) signaling pathway - cell viability counter screen (AID 743218). Note: nearly all actives have a fitted effect of over 45% in size. Note: potency is the fitted concentration of half-maximal effect. The essentials:
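Viability counter screen in the same wells: CellTiter-Glo luminescence, 30 min room-temperature incubation, measured after the beta-lactamase read. Cells were GeneBLAzer FXR-UAS-bla HEK 293T, compound-treated 16 h at 37C.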

The nature of assay [5]: qHTS assay to identify small molecule antagonists of the farnesoid-X-receptor (FXR) signaling pathway - cell viability counter screen (AID 743221; active = well fitted cell-killing curve with a large enough effect in the repeat runs, not every such curve was filed as active; note: nearly all actives have a fitted effect of over 50% in size; note: potency is the fitted concentration of half-maximal effect). An outline of the steps: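 Cytotoxicity is taken from ATP luminescence (CellTiter-Glo, 30 min, room temperature) in FXR-bla HEK 293T cells previously incubated 16 h at 37 C with compound and chenodeoxycholic acid at 50 uM final.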

The target in assay [6] is Vitamin D3 receptor (Homo sapiens) (UniProt P11473). In words: qHTS assay to identify small molecule antagonists of the vitamin D receptor (VDR) signaling pathway (AID 743223; active = well fitted inhibition curve with a large enough effect in the signal ratio in the repeat runs, not every such curve was filed as active; the % refers to the signal ratio). The essentials:
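Quantitative HTS in VDR-bla reporter cells stimulated with 1alpha,25-dihydroxyvitamin D3, 3 nM final. Compound exposure 16 h, 37C, 5% CO2. Read-out: beta-lactamase FRET substrate fluorescence, 2 h RT.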

The target is the same in assay [7]. In words: qHTS assay to identify small molecule agonists of the vitamin D receptor (VDR) signaling pathway (AID 743222; calls by dose curve). The essentials: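 Agonist mode, beta-lactamase reporter: fluorescence from LiveBLAzer B/G FRET substrate (2 h, room temperature) read after 16 h compound treatment at 37 C of VDR-bla cells, which were pre-incubated 4 h after seeding.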
In assay [8] the target is Peroxisome proliferator-activated receptor delta (Homo sapiens) (UniProt Q03181). In words: qHTS assay to identify small molecule agonists of the peroxisome proliferator-activated receptor delta (PPARd) signaling pathway (AID 743212; calls by dose curve). The essentials:
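Read-out: beta-lactamase FRET fluorescence after 2 h room-temperature incubation with LiveBLAzer B/G substrate. Cells were HEK293H carrying a UAS-bla reporter for PPARd, treated at 37 C with DMSO-dissolved compounds.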

Assay [9] concerns the target Bile acid receptor (Homo sapiens) (UniProt Q96RI1). In words: qHTS assay to identify small molecule agonists of the farnesoid-X-receptor (FXR) signaling pathway (AID 743220; active = well fitted activation curve with a large enough effect in the signal ratio in the repeat runs, not every such curve was filed as active; the % refers to the signal ratio). The essentials: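 FXR-UAS-bla HEK 293T cells carrying a UAS-driven beta-lactamase reporter were plated for 5 h at 37C/5% CO2, then exposed to DMSO-dissolved Tox21 10K compounds for 16 h at 37C. A LiveBLAzer B/G FRET substrate was loaded for 2 h at room temperature before fluorescence reading.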

Assay [10] shares this target. Nature of the assay: qHTS assay to identify small molecule antagonists of the farnesoid-X-receptor (FXR) signaling pathway (AID 743217; active = well fitted inhibition curve with a large enough effect in the signal ratio in the repeat runs, not every such curve was filed as active; the % refers to the signal ratio; note: potency is the fitted concentration of half-maximal effect). An outline of the steps:
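Antagonist mode: chenodeoxycholic acid at 50 uM final stimulates a UAS-driven beta-lactamase reporter in HEK 293T FXR-bla cells during 16 h, 37C compound exposure. Read-out is FRET substrate fluorescence after 2 h at room temperature.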

Peroxisome proliferator-activated receptor delta (Homo sapiens), sequence (Q03181 whole entry, looked up): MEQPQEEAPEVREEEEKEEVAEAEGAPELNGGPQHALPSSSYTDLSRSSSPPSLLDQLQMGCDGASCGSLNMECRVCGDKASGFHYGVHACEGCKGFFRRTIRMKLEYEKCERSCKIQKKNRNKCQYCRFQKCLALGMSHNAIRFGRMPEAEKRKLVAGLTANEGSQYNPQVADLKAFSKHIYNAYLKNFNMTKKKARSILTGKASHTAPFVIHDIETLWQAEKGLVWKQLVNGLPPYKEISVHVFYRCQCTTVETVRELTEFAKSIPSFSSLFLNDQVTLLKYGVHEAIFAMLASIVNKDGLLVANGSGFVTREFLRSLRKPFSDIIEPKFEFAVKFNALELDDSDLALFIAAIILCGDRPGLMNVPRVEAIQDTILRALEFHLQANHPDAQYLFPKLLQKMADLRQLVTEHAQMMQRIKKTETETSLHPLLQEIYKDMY
Vitamin D3 receptor (Homo sapiens), sequence (P11473 whole entry, looked up): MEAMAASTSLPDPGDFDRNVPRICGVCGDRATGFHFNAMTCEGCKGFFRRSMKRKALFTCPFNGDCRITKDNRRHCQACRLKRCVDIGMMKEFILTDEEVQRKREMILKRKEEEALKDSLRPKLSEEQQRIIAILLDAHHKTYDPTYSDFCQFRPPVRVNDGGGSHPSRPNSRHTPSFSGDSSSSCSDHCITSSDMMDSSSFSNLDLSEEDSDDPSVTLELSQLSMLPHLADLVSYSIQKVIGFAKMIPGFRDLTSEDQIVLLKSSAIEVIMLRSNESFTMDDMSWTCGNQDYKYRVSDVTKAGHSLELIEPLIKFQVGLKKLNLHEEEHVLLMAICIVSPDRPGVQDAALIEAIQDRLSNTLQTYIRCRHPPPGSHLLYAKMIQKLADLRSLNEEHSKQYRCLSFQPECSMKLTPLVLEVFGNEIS
Bile acid receptor (Homo sapiens), sequence (Q96RI1 whole entry, looked up): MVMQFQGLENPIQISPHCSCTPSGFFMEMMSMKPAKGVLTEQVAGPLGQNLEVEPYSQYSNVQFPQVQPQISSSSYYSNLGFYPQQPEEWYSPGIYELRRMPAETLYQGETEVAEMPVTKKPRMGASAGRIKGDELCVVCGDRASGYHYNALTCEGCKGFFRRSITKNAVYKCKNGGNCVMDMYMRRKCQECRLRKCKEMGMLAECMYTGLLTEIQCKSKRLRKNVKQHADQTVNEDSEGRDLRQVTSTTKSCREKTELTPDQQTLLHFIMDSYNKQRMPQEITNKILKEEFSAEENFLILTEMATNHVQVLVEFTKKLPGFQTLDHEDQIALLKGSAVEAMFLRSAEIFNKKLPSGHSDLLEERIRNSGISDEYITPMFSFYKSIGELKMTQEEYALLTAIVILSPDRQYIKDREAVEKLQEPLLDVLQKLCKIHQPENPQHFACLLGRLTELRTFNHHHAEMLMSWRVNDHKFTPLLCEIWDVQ

Regarding `O=C(/C=C/c1ccc(O)c(O)c1)O[C@@H]1C[C@@](OC(=O)/C=C/c2ccc(O)c(O)c2)(C(=O)O)C[C@@H](O)[C@@H]1O`, the Potency entry in assay [1], in assay [2], in assay [3], in assay [4], in assay [5] and in assay [6] was “inactive” in each case.

For `O=C1c2ccccc2C(=O)C1c1ccc(Br)cc1`, the Potency entry in assay [1], in assay [2], in assay [3], in assay [4], in assay [5] and in assay [7] was “inactive” in each case. Besides, the Potency result in [6] is “inactive”.

`OCCN1CCN(CCCN2c3ccccc3Sc3ccc(Cl)cc32)CC1`: the Potency is 29.8 µM (active) in [1], 26.6 µM (active) in [4] and 26.6 µM (active) in [5]. Besides, the Potency result in [8] and in assay [9] was “inactive” in each case.

As for `Cc1cccc(O)c1N`, the Potency entry in assay [1], in [2], in assay [10], in assay [4], in assay [9] and in assay [5] was “inactive” throughout.

Turning to `C[C@@H](O)[C@H]1C(=O)N2C(C(=O)O)=C([C@H]3CCCO3)S[C@H]12`, the Potency result in [1], in assay [2], in [3], in assay [10], in [4] and in [9] was “inactive” throughout.

Consider `CN1CCCC(CC2c3ccccc3Sc3ccccc32)C1` (stereo not given), for which the Potency is 29.8 µM (active) in assay [1], 26.6 µM (active) in assay [2] and 13.3 µM (active) in assay [4]. Moreover, the Potency entry in assay [9] was “inactive”.

Take `C[C@@H](CN(C)C)CN1c2ccccc2Sc2ccccc21`: the Potency in assay [1] is 23.7 µM (active); in assay [2] it was 26.6 µM (active). For the same compound, the Potency entry in [3] and in [9] was “inactive” each time.

On to `CC1(C)[C@H](C(=O)O)N2C(=O)C[C@H]2S1(=O)=O`, for which the Potency entry in assay [1], in assay [2], in assay [4], in assay [9], in assay [5] and in [7] was “inactive” in each case.

For the compound `CC(CN(C)C)C(C)(O)Cc1ccc(Cl)cc1` (stereo not given), the Potency result in assay [1], in assay [8], in assay [3], in assay [4], in [5] and in assay [6] was “inactive” each time.

Consider `C/C=C/C=C/C=O`, for which the Potency result in [1], in [8], in assay [4], in assay [5] and in [7] was “inactive” each time.

Take `CCCCCCCCCCCCCCN(CCO)CCO`: the Potency in assay [1] is 43.6 µM (active); in assay [2] it was 49 µM (active); in [10], 49 µM (active); in [4], 43.6 µM (active). In addition, in [7], the Potency result is “inactive”.

With `CCCCOc1ccc(OCCCN2CCOCC2)cc1`, the Potency entry in assay [1], in assay [2], in assay [10], in assay [9], in [5] and in assay [7] was “inactive” throughout.

For `CC(C)(c1ccccc1)c1ccccc1`, the Potency result in assay [1], in assay [2], in assay [4], in assay [5], in assay [7] and in assay [6] was “inactive” in each case.

As for `CC1(CN2CCC(n3c(=O)[nH]c4ccccc43)CC2)OCc2ccccc2-n2cccc21` (stereo not given), the Potency in assay [1] is 33.5 µM (active). For the same compound, the Potency result in assay [3] and in assay [6] was “inactive” each time.

As for `CC1(C)S[C@@H]2[C@H](NC(=O)C(c3ccccc3)S(=O)(=O)O)C(=O)N2[C@H]1C(=O)O` (stereo not given in full), the Potency result in assay [1], in assay [2], in assay [4], in [5], in assay [7] and in assay [6] was “inactive” in each case.

For the compound `Oc1ccc(Cl)c2cccnc12`, the Potency is 0.596 µM (active) in assay [1] and 1.06 µM (active) in assay [3]. The Potency result in assay [4], in assay [9] and in assay [5] was “inactive” each time.

On to `Oc1cccc(O)c1O`, for which the Potency result in assay [1], in assay [3], in assay [4], in assay [5], in [7] and in assay [6] was “inactive” each time.

For the compound `Cc1ccco1`, the Potency result in assay [1], in [2], in assay [4], in [5], in [7] and in assay [6] was “inactive” in each case.

For `OC(CCN1CCCC1)(c1ccccc1)C1CCCCC1` (stereo not given), the Potency result in assay [1], in [2], in assay [4], in assay [7] and in assay [6] was “inactive” each time.

Take `O=c1c(O)c(-c2ccc(O)cc2)oc2cc(O)cc(O)c12`: the Potency entry in assay [1], in [2], in assay [9] and in assay [5] was “inactive” each time.

Regarding `O=C(/C=C/c1ccccc1)OCCc1ccccc1`, the Potency result in assay [1], in [2] and in assay [5] was “inactive” in each case.

Regarding `O=C1c2ccccc2C(=O)C1(O)O`, the Potency entry in assay [1], in assay [2], in assay [4], in assay [5] and in assay [6] was “inactive” each time.

As to `CC(C)COCC(CN(Cc1ccccc1)c1ccccc1)N1CCCC1` (stereo not given), the Potency in [1] was 21.1 µM (active); in assay [4] it was 33.5 µM (active). Also, the Potency result in assay [3] and in [9] was “inactive” throughout.

As for `C=Cc1ccc(S(=O)(=O)O)cc1`, the Potency entry in assay [1], in [3] and in assay [6] was “inactive” in each case.

`CCOc1cccc(-n2cc(C(=O)N3CCN(c4cc(C(=O)O)c5ccccc5c4)CC3)nc2-c2ccc(C)cc2)c1`: the Potency in assay [1] is 37.1 µM (active); in assay [4] it was 46.7 µM (active). In addition, the Potency entry in assay [3] and in assay [10] was “inactive” throughout.

Consider `CC(C)=CCC1C(=O)N(c2ccccc2)N(c2ccccc2)C1=O`, for which the Potency entry in assay [1], in assay [4], in assay [5] and in [7] was “inactive” each time.

Regarding `CNC(=O)c1cnn(-c2nc(N)c3ncn([C@@H]4O[C@H](CO)[C@@H](O)[C@H]4O)c3n2)c1`, the Potency entry in [1], in [2], in assay [4], in [5] and in assay [7] was “inactive” throughout.
